Laboratory results reported in PubChem BioAssay AID977607 (Broad Institute, 2014).
Hit rate of the full screen: of about 1,500 compounds, about 460 (31%) were called active. Inconclusive results (about 1%) are left out.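 The calls were made as follows: active = curve reaches 40% activation over neutral controls at an AC40 no higher than the top valid tested concentration; inconclusive = no clear call, values can overlap the other calls; inactive = signal moving opposite to the expected increase, and the rest.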 A selection follows. Results with a measured potency or affinity are listed apart.

Test: activators of glucose-dependent insulin secretion, dose response, cell-based, INS-1E, Gaussia luciferase, luminescence, cherry-pick, set 2 (AID 977607);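 also: 0% = median of the plate neutral control wells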
Settings: INS-1E GLuc insulin secretion reporter, 2-3 h, stronger effect = higher value; at 35 µM, 100% = signal doubled over neutral wells unless noted

Max activation, inactive:
c1ccc(-c2ccccc2OCCN2CCCCC2)cc1 -15.6% [at 0.015 µM, 100% = signal doubled over neutral wells]
C/C=C1\COC(C(=O)NCc2ccccc2)(C(F)(F)F)C=C1C=C1CCCCC1 (stereo unspecified) -27% [at 11 µM, 100% = signal doubled over neutral wells]
COc1cc(OC)c2c(-c3ccccc3)cc(C3CCCCC3)nc2c1 -18.2% [at 0.046 µM, 100% = signal doubled over neutral wells]
Cc1cccc(C)c1NC(=O)C1c2ccccc2OCC(=O)N1CCCN1CCOCC1 (stereo unspecified) -19% [at 3.8 µM, 100% = signal doubled over neutral wells]
CCOc1ccc(Nc2oc(-c3cccc(Cl)c3)nc2C#N)cc1 -13.2% [at 0.135 µM, 100% = signal doubled over neutral wells]
Cc1ccc(-c2nc(C#N)c(NCC3CCCO3)o2)cc1 (stereo unspecified) -16.4% [at 0.135 µM, 100% = signal doubled over neutral wells]
CCCCC(=O)Nc1ccc(C(=O)NNC(=O)c2ccc(C)c(Br)c2)cc1 -20.4% [at 3.8 µM, 100% = signal doubled over neutral wells]
CC1CCC(C(C)C)C(OCC(O)CNC(C)c2ccccc2)C1 (stereo unspecified) 35.2%
COc1ccc2c(c1)C(C)(Cc1ccc(C(=O)c3ccccc3)cc1)C(=O)N2 (stereo unspecified) -33.7%
Cc1ccsc1/C=N/n1c(-c2ccncc2)n[nH]c1=S 18.6%
Cc1ccccc1-c1n[nH]c(=S)n1/N=C/c1c(C)nn(-c2ccccc2)c1C -18% [at 0.0016 µM, 100% = signal doubled over neutral wells]
CC(C(=O)Nc1ccc2[nH]c(=O)[nH]c2c1)N1CCN(Cc2ccc3c(c2)OCO3)CC1 (stereo unspecified) -27.3% [at 11 µM, 100% = signal doubled over neutral wells]
O=C1NC(=O)C2(CCCCC2C2CCCCC2)N1 (stereo unspecified) 32.9% [at 0.135 µM, 100% = signal doubled over neutral wells]
Cc1ccc(S(=O)(=O)N(C)c2nc3ccccc3n3c(C(C)C)nnc23)cc1 -16.3% [at 0.42 µM, 100% = signal doubled over neutral wells]
Cc1ccc(C(=O)Nc2cccc(C(=O)N/N=C/c3ccc(F)cc3)c2)cc1 -21.7% [at 0.046 µM, 100% = signal doubled over neutral wells]
O=C(O)COc1ccccc1-c1ccccc1 -20.7% [at 3.8 µM, 100% = signal doubled over neutral wells]
CCCCCCC1CCC(C(=O)Nn2c(C)nc3ccccc3c2=O)CC1 (stereo unspecified) 26.8% [at 0.015 µM, 100% = signal doubled over neutral wells]
COc1ccccc1NS(=O)(=O)c1cccc(C(=O)N/N=C/c2c(C)nn(-c3ccccc3)c2N2CCCC2)c1 -50.5%
Cc1nn(-c2ccccc2)c(N2CCCC2)c1/C=N/O -12.4% [at 0.046 µM, 100% = signal doubled over neutral wells]
CC(C)NC(=O)OC[C@H]1O[C@H](C#Cc2ccc(C(C)(C)C)cc2)C=C[C@H]1O 54.1%
CC(C)NC(=O)C1(C)CN(S(C)(=O)=O)CC(=O)N1CCCN1CCOCC1 (stereo unspecified) -19.6% [at 0.015 µM, 100% = signal doubled over neutral wells]
O=C(O)c1ccc(-n2nnnc2SCc2ccccc2Br)cc1 24.2%
O=C(O)c1ccc(-n2nnnc2SCc2cccc(Br)c2)cc1 -16.4% [at 0.135 µM, 100% = signal doubled over neutral wells]
O=C(Nc1ccc(F)cc1)C1COc2ccccc2O1 (stereo unspecified) -26.7%
Cc1ccc(CS(=O)Cc2ccc(C(=O)NCc3ccccc3)o2)cc1 (stereo unspecified) 8.81% [at 1.2 µM, 100% = signal doubled over neutral wells]
Clc1ccc(OCCn2ccnc2)c(Cl)c1 53.2%
COc1ccc(/C=C/c2noc(-c3ccccc3OC(C)=O)n2)cc1 -25.1%
O=C(COc1cccc2c1CCNC2=O)NC1CCCCC1 -23.7% [at 1.2 µM, 100% = signal doubled over neutral wells]
CCCCOc1ccc(C2=NNC(=O)CC2)cc1 -15.4% [at 3.8 µM, 100% = signal doubled over neutral wells]
COCCNc1nc(N2CCCCC2)c2cnn(C)c2n1 -16.6% [at 0.42 µM, 100% = signal doubled over neutral wells]
Cc1c(P(=S)(c2ccccc2)c2ccccc2)[n+]2ccccc2n1C/C=C/c1ccccc1 -32.8%
O=C(Nc1ccc(C(=O)N2CCCC2)cc1)c1cccc(C(F)(F)F)c1 -13% [at 0.015 µM, 100% = signal doubled over neutral wells]
O=c1[nH]c2ccccc2nc1-c1nnnn1C1CCCC1 -11.7%
COc1ccc(-c2nc(N)ncc2-c2ccc(OC)c(OC)c2)c(O)c1 -26.8% [at 0.046 µM, 100% = signal doubled over neutral wells]
COc1ccc(CN2CCOC2=O)cc1OC -24.4% [at 0.046 µM, 100% = signal doubled over neutral wells]
COc1ccc(CNC(=O)CCn2c(=O)oc3ccccc32)c(OC)c1 -18.2% [at 3.8 µM, 100% = signal doubled over neutral wells]
O=C([C@H]1O[C@@H](n2ccc(=O)[nH]c2=O)[C@H](O)[C@@H]1O)N1CCN(c2ccc(Cl)cn2)CC1 -17.9% [at 1.2 µM, 100% = signal doubled over neutral wells]
CS(=O)(=O)N1CCCCC1c1cc(C(=O)Nc2cccc(C#N)c2)no1 (stereo unspecified) -20.8% [at 0.135 µM, 100% = signal doubled over neutral wells]
COc1ccc(C2=NOC(C(=O)Nc3cccnc3)C2)cc1OC (stereo unspecified) 36.7% [at 11 µM, 100% = signal doubled over neutral wells]
COc1ccc(-c2noc(CCC(=O)Nc3cccnc3)n2)cc1OC 10.9%
CCC(CC)NC(=O)c1ccccc1Oc1ccccc1 -14.5% [at 0.046 µM, 100% = signal doubled over neutral wells]
CC(=O)c1ccc2c(c1)N(Cc1ccccc1)C(=O)C(C)S2 (stereo unspecified) -15.7% [at 3.8 µM, 100% = signal doubled over neutral wells]
CC(C)(C)c1ccc(C#C[C@@H]2C=C[C@H]3OC(=O)CC/C=C/CCC(=O)OC[C@H]3O2)cc1 -35.6% [at 3.8 µM, 100% = signal doubled over neutral wells]
CCOC(=O)C1=C(COC(=O)c2cccs2)NC(=O)NC1C (stereo unspecified) 39.2% [at 11 µM, 100% = signal doubled over neutral wells]
Cc1ccnc(NC(=O)CNC(=O)c2ccco2)c1 -26.8% [at 3.8 µM, 100% = signal doubled over neutral wells]
Cc1c(Cc2ccccc2)sc(NC(=O)c2ccco2)c1C(N)=O -16.3% [at 0.015 µM, 100% = signal doubled over neutral wells]
COc1ccc(-c2c(NC(=O)c3ccco3)oc3ccc(Cl)cc3c2=O)cc1 -15.5% [at 0.42 µM, 100% = signal doubled over neutral wells]
Cc1ccc2sc(-c3ccc(NC(=O)c4cc(-n5cnnc5)ccc4Cl)cc3)nc2c1 38.9%
CCOc1cc(NC(=O)c2ccco2)c(OCC)cc1NC(=O)c1cc(OC)c(OC)c(OC)c1 33.6%
Cc1ccc(C2(C)NC(=O)N(CC(=O)Nc3ccc(-c4nc5ccc(C)cc5s4)cc3)C2=O)cc1 (stereo unspecified) -34.8%
CN(C)CCNc1ncnc2oc(-c3ccccc3)c(-c3ccccc3)c12 -17.7% [at 0.0016 µM, 100% = signal doubled over neutral wells]
CCOC(=O)C1CCCN(C(=O)c2ccccc2OC(F)(F)F)CC1 (stereo unspecified) -23.6% [at 0.0016 µM, 100% = signal doubled over neutral wells]
CCOc1cc(/C=N/NC(=O)CCn2nnc3ccccc32)ccc1O 23.5%
CCOc1ccccc1OCCC(=O)NNC(=O)Cn1nc(C)cc1C -16% [at 0.005 µM, 100% = signal doubled over neutral wells]
CCn1nnc(NC(=O)c2sc3ccccc3c2Cl)n1 -17.8% [at 3.8 µM, 100% = signal doubled over neutral wells]
Cc1c(NC(=S)NC(=O)c2sc3ccccc3c2Cl)cccc1C(=O)O -23.7% [at 0.0016 µM, 100% = signal doubled over neutral wells]
